# Assay results from PubChem BioAssay AID489028 (Sanford-Burnham Center for Chemical Genomics, 2010).
# Screen size: about 10,000 compounds; about 5,600 (56%) were called active. So high a share suggests a set chosen from earlier hits. Not all results are given here. Values without a mark were called inactive. Cut-off read from the data, not from the text of the source: active = inhibition above about 40%; inactive = the rest.
# Target: Protein Mdm4 (Homo sapiens) + E3 ubiquitin-protein ligase Mdm2 (Homo sapiens) (UniProt O15151+Q00987)
# Experiment: inhibition of human Mdm2/MdmX pairing – luminescence, single concentration, confirmation (AID 489028)
# Conditions: Mdm2-MdmX binding, luminescent assay; at 8 µM; active compounds read high
# Protein Mdm4 (Homo sapiens) + E3 ubiquitin-protein ligase Mdm2 (Homo sapiens), sequence (O15151 whole entry, looked up): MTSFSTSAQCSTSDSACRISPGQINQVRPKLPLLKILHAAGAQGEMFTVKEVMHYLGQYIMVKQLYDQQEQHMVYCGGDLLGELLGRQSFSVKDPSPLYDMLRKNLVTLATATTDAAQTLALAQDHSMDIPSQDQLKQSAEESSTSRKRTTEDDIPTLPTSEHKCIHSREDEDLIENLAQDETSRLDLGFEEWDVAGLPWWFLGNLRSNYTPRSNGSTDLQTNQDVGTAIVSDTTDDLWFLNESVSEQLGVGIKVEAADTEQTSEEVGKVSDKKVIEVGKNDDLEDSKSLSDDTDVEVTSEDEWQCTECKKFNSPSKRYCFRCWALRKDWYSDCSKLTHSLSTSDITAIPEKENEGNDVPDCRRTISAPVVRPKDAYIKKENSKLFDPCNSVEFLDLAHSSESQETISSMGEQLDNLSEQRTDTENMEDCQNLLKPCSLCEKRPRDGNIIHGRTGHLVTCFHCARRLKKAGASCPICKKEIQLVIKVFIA
# Protein Mdm4 (Homo sapiens) + E3 ubiquitin-protein ligase Mdm2 (Homo sapiens), sequence (Q00987 whole entry, looked up): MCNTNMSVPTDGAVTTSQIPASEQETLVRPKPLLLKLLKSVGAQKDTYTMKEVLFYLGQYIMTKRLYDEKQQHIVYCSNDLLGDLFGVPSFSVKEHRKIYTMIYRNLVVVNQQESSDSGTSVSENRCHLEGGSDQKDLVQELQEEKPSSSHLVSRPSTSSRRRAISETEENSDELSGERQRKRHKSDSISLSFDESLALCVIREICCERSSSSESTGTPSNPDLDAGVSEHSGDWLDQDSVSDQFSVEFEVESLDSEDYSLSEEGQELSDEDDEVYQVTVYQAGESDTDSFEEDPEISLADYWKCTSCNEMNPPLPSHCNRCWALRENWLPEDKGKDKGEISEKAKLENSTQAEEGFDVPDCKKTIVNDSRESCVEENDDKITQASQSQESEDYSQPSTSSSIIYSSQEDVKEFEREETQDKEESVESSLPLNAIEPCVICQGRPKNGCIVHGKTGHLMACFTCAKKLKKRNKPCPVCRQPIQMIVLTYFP
row,Compound,inhibition
1,CNC(=O)O/N=C(\N)Cc1csc2ccc(Cl)cc12,90.3% (active)
2,O=C1NC(=O)N(CCc2ccc(F)cc2)C(=O)/C1=C/C=C/c1ccccc1,57.2% (active)
3,CCOc1ccc(-c2cc(C)[n+](CCN(CC)CC)c(-c3ccc(OCC)cc3)c2)cc1,84.5% (active)
4,CNCC(O)c1cc(F)c(OCc2ccccc2)c(OCc2ccccc2)c1F (stereo not drawn),17.8%
5,O=C(c1cc2nc(-c3ccccc3)cc(-c3ccccc3)n2n1)N1CCC2(CC1)OCCO2,16.3%
6,COC(=O)C1=C(c2ccc(F)cc2OCc2ccccc2)C[C@@H]2CC[C@H]1N2C(=O)NCc1ccc2[nH]ccc2c1,18.9%
7,COC(=O)C1=C(c2ccc(F)cc2OCc2ccccc2)C[C@@H]2CC[C@H]1N2C(=O)NCc1ccc(Cl)cc1,31.1%
8,N#CC1=C(N)Oc2c(c(=O)oc3ccccc23)C1c1ccccc1OC(=O)c1cccs1 (stereo not drawn),15.1%
9,CC1(C)Cc2c(C#N)c(N3CCNCC3)nc(-c3ccco3)c2CS1,24.1%
10,CNC(=O)O/N=C(\N)Cc1csc2ccccc12,52.6% (active)
11,O=Cc1cn(Cc2ccc(F)cc2Cl)c2ccccc12,28%
12,O=c1c2ccccc2nc(/C=C/c2ccc(F)cc2)n1-c1ccccc1O,31%
13,CC(Cc1ccccc1)NCCC(c1ccccc1)c1ccccc1 (stereo not drawn),19.1%
14,CCCCC(=O)N/N=C/c1c(O)n(CCC2=CCCCC2)c(=O)[nH]c1=O,20.9%
15,O=C1C2(Cl)C3(Cl)C4(Cl)C(Cl)(Cl)C5(Cl)C3(Cl)C1(Cl)C5(Cl)C24Cl (stereo not drawn),49.5% (active)
16,CCCCCCCCCCCCn1ccc(=N)cc1,98.3% (active)
17,Cc1cc2ccccn2c1C(C[N+](=O)[O-])c1c(F)cccc1Cl (stereo not drawn),99.1% (active)
18,CCCCCn1c(=O)c(C(=O)NCc2ccccc2)c(O)c2ccccc21,5.2%
